# How the values were obtained:
# Settings in all cases: Compound concentration 20.0 uM
# [1] = target: Tyrosine-protein kinase ABL1 (Homo sapiens) (UniProt P00519)
# [2] = target: Bromodomain-containing protein 4 (Homo sapiens) (UniProt O60885)
# [3] = target: Cyclin-dependent kinase 2 (Homo sapiens) (UniProt P24941)
# [4] = target: Casein kinase I isoform delta (Homo sapiens) (UniProt P48730)
# [5] = target: Glycogen synthase kinase-3 beta (Homo sapiens) (UniProt P49841)
# [6] = target: Mitogen-activated protein kinase 1 (Homo sapiens) (UniProt P28482)
# [7] = target: T1, Aurora kinase A (Homo sapiens) (UniProt O14965)
# T1 sequence (whole entry): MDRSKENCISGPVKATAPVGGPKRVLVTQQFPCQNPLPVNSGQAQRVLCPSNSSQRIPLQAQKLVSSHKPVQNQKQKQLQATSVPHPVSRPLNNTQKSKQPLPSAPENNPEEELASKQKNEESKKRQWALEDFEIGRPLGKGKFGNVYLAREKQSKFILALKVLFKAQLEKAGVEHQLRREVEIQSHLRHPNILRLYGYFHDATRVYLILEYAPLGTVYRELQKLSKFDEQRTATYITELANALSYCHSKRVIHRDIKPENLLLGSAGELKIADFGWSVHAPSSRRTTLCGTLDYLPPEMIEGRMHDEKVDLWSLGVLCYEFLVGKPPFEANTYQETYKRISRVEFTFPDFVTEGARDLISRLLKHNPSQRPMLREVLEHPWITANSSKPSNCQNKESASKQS
# [8] = target: T2, Transcription intermediary factor 1-alpha (Homo sapiens) (UniProt O15164)
# T2 sequence (whole entry): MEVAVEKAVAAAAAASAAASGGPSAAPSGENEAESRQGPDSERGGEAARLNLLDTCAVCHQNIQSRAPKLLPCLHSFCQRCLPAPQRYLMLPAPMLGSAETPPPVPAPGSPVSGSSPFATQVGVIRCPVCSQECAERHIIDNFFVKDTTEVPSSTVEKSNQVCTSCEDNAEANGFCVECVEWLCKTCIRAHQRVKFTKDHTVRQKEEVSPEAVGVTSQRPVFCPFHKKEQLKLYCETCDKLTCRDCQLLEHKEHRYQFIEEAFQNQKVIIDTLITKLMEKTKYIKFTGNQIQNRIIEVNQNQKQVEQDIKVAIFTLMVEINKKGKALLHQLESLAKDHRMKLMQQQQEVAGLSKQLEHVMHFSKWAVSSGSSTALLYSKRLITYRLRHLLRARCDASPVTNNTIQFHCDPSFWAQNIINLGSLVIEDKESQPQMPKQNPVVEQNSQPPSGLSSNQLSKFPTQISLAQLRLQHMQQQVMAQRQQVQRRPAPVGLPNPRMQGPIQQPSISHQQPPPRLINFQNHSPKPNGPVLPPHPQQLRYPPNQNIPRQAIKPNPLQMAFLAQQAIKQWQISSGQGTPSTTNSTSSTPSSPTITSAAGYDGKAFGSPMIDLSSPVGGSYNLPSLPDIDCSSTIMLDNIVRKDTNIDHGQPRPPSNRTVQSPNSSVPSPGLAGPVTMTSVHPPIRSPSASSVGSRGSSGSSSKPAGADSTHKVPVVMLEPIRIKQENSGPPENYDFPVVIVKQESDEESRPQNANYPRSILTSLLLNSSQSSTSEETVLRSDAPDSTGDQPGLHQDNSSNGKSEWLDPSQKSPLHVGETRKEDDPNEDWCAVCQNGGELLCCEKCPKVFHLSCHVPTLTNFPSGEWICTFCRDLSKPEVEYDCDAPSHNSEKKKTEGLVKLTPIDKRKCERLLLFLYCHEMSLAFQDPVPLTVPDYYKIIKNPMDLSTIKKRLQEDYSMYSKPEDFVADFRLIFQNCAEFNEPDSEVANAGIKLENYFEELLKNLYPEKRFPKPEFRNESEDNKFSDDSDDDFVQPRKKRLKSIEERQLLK
# Casein kinase I isoform delta (Homo sapiens), sequence (P48730 whole entry, looked up, canonical isoform): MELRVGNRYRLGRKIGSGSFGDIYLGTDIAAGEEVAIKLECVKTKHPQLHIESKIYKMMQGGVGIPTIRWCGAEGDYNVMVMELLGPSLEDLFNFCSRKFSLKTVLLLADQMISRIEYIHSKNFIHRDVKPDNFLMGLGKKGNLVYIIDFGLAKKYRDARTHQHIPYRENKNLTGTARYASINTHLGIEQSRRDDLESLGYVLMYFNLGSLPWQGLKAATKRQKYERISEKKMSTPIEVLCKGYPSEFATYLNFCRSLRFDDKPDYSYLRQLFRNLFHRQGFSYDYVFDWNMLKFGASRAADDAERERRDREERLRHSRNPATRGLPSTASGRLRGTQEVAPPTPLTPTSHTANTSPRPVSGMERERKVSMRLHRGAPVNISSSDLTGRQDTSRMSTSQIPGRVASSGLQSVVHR
# Mitogen-activated protein kinase 1 (Homo sapiens), sequence (P28482 whole entry): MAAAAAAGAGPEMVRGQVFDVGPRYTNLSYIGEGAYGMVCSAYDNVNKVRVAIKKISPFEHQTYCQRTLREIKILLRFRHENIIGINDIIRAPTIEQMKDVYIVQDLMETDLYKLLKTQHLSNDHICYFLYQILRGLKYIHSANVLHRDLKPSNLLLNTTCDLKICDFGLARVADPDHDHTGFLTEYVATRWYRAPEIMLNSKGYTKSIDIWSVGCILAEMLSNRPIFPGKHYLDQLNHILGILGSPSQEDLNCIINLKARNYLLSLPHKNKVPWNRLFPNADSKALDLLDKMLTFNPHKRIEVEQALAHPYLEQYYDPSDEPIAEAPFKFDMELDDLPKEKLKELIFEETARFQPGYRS
# Glycogen synthase kinase-3 beta (Homo sapiens), sequence (P49841 whole entry, looked up): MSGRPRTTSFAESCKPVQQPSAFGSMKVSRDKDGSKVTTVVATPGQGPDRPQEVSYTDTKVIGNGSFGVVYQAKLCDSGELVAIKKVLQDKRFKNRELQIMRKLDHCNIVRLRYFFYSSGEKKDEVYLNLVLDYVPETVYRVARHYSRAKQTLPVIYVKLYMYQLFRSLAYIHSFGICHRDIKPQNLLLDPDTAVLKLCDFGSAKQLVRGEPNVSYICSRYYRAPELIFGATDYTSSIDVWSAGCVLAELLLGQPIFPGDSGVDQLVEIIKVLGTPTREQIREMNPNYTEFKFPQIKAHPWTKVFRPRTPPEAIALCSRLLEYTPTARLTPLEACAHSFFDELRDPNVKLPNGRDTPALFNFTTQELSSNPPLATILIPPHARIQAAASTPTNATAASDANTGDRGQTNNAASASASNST
# Tyrosine-protein kinase ABL1 (Homo sapiens), sequence (P00519 whole entry): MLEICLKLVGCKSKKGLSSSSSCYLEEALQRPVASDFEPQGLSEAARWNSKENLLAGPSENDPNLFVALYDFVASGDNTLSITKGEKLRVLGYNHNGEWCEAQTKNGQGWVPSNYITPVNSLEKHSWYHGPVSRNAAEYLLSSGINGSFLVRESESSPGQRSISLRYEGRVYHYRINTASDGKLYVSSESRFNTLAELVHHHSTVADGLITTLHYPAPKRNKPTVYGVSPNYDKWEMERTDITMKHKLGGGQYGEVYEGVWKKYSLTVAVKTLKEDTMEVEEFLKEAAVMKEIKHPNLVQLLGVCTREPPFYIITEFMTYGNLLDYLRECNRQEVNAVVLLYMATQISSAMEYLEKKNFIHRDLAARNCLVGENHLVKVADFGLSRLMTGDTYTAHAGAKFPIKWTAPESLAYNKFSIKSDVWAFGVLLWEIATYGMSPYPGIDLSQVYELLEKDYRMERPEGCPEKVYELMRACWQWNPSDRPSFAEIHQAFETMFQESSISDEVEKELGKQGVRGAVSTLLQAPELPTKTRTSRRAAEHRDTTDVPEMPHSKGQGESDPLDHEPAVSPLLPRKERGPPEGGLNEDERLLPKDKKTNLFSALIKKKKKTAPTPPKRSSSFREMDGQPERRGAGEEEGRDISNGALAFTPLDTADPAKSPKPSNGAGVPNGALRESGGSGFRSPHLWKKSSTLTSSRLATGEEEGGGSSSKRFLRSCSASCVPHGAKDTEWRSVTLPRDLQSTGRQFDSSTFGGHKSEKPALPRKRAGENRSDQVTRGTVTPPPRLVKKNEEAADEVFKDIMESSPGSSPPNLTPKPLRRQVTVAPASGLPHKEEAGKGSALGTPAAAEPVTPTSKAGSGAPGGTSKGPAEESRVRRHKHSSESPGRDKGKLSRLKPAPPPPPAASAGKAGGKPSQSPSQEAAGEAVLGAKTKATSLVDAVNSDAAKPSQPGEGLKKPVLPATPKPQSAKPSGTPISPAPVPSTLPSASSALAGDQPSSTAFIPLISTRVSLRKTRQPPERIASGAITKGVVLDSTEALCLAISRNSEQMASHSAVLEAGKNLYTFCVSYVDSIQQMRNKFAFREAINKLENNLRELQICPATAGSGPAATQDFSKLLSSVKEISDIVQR
Structure (SMILES),ΔTm [1] [°C],ΔTm [2] [°C],ΔTm [3] [°C],ΔTm [4] [°C],ΔTm [5] [°C],ΔTm [6] [°C],ΔTm [7] [°C],ΔTm [8] [°C]
N=C(N)SCc1ccc(CN2C(=O)C(=O)c3cc(Br)cc(Br)c32)cc1,-4.26,-11.4,0,-2.52,-2.8,-1.76,-5.55,0
CC(=O)N[C@@H](CC(=O)O)C(=O)N[C@@H](CC(N)=O)C(=O)N[C@@H](CC(C)C)C(=O)N[C@H](C=O)CC(=O)O,0.21,-3.48,0.27,-0.23,-0.99,0.1,-0.95,0.8
N[C@@H](CC(=O)N1CCN(C(c2ccc(F)cc2)c2ccc(F)cc2)CC1)C(=O)N1Cc2ccccc2C1,-0.03,0.11,-3.61,-0.26,0,0,0,-6.21
COc1ccc(C(=O)C2CCN(CC(=O)N(Cc3nc4c(c(=O)[nH]3)COCC4)CC3CC3)CC2)cc1,0.52,-1.61,0.34,-0.4,-0.12,0.46,-1.35,0.91
CCn1ncc2c(NC3CCOCC3)c(-c3nnc(Cc4sc(C)nc4C)o3)cnc21,0.37,-1.68,-0.03,0.21,-0.23,0.54,-2.35,0.22
Cn1cc(-c2ccncc2)c(-c2ccc(OCc3ccc4ccccc4n3)cc2)n1,0.66,-0.49,-0.35,1.79,0,0.13,2.06,0.65
O=C(NO)c1cccc(C(=O)NCCc2ccccc2)c1,0.54,-1.69,1.3,0.19,-1.53,0.15,-0.23,-1.33
O=C(NCc1ncccc1F)c1coc(CCNCCc2nc3ccccc3[nH]2)n1,0.46,-3.66,-0.13,-0.23,-0.87,-0.05,-2.57,-0.59
C[C@H](c1nc2c(cnn2C2CCOCC2)c(=O)[nH]1)N1CC(Oc2ccccc2)C1,0.76,-2.52,0.6,-0.29,3.31,0.49,-1.78,0.73
COc1cccc(OC)c1S(=O)(=O)Nc1noc2cc(Cn3cccn3)cc(OC)c12,0.73,-2.01,0.06,-0.03,-1.16,0.02,-0.5,-1.5
CC(=O)N1CCN([C@H]2CCC[C@@H](NC(=O)c3cc4c(F)ccc(C)c4[nH]3)C2)CC1,0.05,-1.42,0.08,0.26,-1.37,0.01,-0.09,-1.38
Nc1c[nH]c(=O)c2cc(-c3ccccc3)sc12,0.27,-1.56,-0.22,0.6,-0.86,0.57,-0.64,-1.2
O=C(CN1CCN(c2ccc(F)cn2)CC1)Nc1nc2c(s1)CCCC2,0.42,-2.75,0.14,-0.25,0.02,0.86,-1.16,-2.28
CCc1c(C#N)c(S[C@@H](C(N)=O)c2ccccc2)nc(N(C)C)c1C#N,0.6,-2.37,0.24,-0.69,0.35,0.45,-2.54,0.58
O=C(CCCCCCC(=O)Nc1ccc([C@H]2O[C@@H](CSc3nc(-c4ccccc4)c(-c4ccccc4)o3)C[C@@H](c3ccc(CO)cc3)O2)cc1)NO,-3.66,-1.65,-1.26,0,2.86,-12.5,2.82,3.56
CC#CCn1c(N2CCC[C@@H](N)C2)nc2c1c(=O)n(Cc1nc(C)c3ccccc3n1)c(=O)n2C,-0.11,0.18,-0.01,-0.33,-0.82,0.06,-0.13,-0.79
CC(=O)N[C@@H](CCCCNC(=O)CSCCNC(=O)CCNC(=O)[C@H](O)C(C)(C)COP(=O)(O)OP(=O)(O)OC[C@H]1O[C@@H](n2cnc3c(N)ncnc32)[C@H](O)[C@@H]1OP(=O)(O)O)C(N)=O,0.23,-2,-0.07,-0.41,-0.08,-0.01,-0.37,1.51
Cc1cccc(N/N=C(\C(=O)c2cccs2)C(=O)C(F)(F)F)c1,0.48,-1.9,0.44,-0.01,-0.93,0.19,-1.9,-1.89
CC#C[C@]1(O)CC[C@H]2[C@@H]3CCC4=CC(=O)CCC4=C3[C@@H](c3ccc(N(C)C)cc3)C[C@@]21C,0.11,-2.39,-0.02,0.02,-1.3,-0.7,-1.55,-0.92
COc1cc(C(C)C)c2c(c1)S(=O)(=O)N(COc1cc(=O)n3cccc(OCCN4CCCCC4)c3n1)C2=O,0.26,-2.34,-0.17,0.5,0.26,-0.23,2.88,-1.28
CC(=O)N[C@@H](Cc1ccc(O)cc1)C(=O)N[C@H](C(=O)N[C@@H](C)C(=O)N[C@H](C=O)CC(=O)O)C(C)C,0.25,-2.08,0.16,0.05,-0.9,-0.12,-1.08,-0.33
CN1CCN(c2cc(C(=O)Nc3ncc(SCc4cccc(C(F)(F)F)c4)s3)ccn2)CC1,3.36,-0.44,-0.22,-0.03,0,-0.59,0,-2.66
CN(Cc1ccccc1)c1ccc2cc(C(=O)O)c(=O)oc2c1,0.44,2.11,0.37,0.11,0,0.54,-1.09,0.17
